Screening data as filed in PubChem BioAssay.
A549 tox-1: kills or reduces viability of A549 cells in Nrf2 counter-screen; actives 0.16% (n = 390,000); Potency, µM (top dose mostly 46 µM), without a hit: top-dose activity change, negative = cytotoxicity, most hits filed as inhibitors; A549 ARE-Fluc cells, CellTiter-Fluor viability, 18-24 h; also: potency is read from the fitted curve at half-maximal effect; % is scaled to controls: 0 for no effect and ±100 for the full control effect
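A549 ARE-Fluc cells in 5% FBS OPTI-MEM, 5000 cells/well, rested 2 h then exposed to compounds in concentration-response for 18-24 h at 37 °C. Viability by CellTiter-Fluor fluorescence (Ex 405/Em 525) after 30 min; luciferase luminescence (BugLite, 15 min, RT) read afterwards.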
12-LOX inh: inhibitors of human 12S-lipoxygenase ALOX12 | P18054 | Potency, µM (highest dose often 108 µM), inactives show top-dose activity change, negative = inhibition, most hits filed as inhibitors | actives 1.1% (n = 580,000) | purified 12hLO, xylenol orange hydroperoxide absorbance; also: potency is read from the fitted curve at half-maximal effect; % is scaled to controls: 0 for no effect and ±100 for the full control effect
Target sequence (P18054 whole entry, looked up): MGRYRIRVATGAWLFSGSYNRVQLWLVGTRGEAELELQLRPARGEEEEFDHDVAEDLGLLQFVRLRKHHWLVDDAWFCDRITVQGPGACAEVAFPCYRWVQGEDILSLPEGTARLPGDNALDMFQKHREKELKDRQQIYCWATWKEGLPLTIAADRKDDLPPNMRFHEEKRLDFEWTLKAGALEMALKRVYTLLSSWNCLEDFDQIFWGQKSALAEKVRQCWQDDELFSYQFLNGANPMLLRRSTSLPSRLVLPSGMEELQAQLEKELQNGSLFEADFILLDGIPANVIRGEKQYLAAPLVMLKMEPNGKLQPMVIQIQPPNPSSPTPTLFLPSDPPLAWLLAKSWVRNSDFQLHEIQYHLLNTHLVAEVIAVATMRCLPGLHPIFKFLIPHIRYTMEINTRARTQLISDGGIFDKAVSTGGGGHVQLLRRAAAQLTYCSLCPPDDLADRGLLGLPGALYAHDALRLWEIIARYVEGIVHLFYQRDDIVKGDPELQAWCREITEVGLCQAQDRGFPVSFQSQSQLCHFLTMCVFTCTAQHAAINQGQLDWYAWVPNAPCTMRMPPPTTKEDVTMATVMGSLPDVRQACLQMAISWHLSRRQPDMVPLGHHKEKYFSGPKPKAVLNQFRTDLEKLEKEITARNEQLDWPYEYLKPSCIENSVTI
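Purified human 12hLO at 150 nM in 25 mM Hepes, 0.01% Triton X-100, pH 7.0, preincubated 15 min at room temperature with compound. Reaction started with 40 uM arachidonic acid, 30 min at room temperature. Hydroperoxide measured by Fe-xylenol orange, 573/405 nm absorbance ratio.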
LDHA block: inhibitors of human lactate dehydrogenase A; P00338; purified LDHA, NADH/diaphorase-resazurin fluorescence; active compounds read low; activity change, % (values are at about 110 or 230 µM); actives 0.15% (n = 480,000); AID 1347041; in the data active = activity change below about -30%; inconclusive = mostly about -25% to -30%;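 also: plate controls were DMSO wells for no effect and wells without enzyme for full effect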
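Enzyme activity of human lactate dehydrogenase 5 (2 nM; 0.06 mM NADH, 0.2 mM pyruvate, 5 min, RT) is measured via a resazurin/diaphorase fluorescence readout of residual NADH.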
IDH1 R132H inh: blocks human mutant IDH1 R132H enzyme; O75874; IDH1-R132H enzyme, NADPH consumption, diaphorase/resazurin fluorescence; Potency, µM (doses to about 76.6 µM), inactives show at the top dose activity change, negative = inhibition, actives largely listed as inhibitors; actives 0.093% (n = 390,000); also: potency is read from the fitted curve at half-maximal effect; % is scaled to controls: 0 for no effect and ±100 for the full control effect; nearly all actives have a fitted effect of over 65% in size
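IDH1-R132H (0.5 ug/mL dispensed) in pH 7.5 Tris buffer was preincubated 30 min with compound, then given a substrate mix of 0.016 mM NADPH and 2 mM alpha-KG for 80 min at room temperature; remaining NADPH was read by diaphorase/resazurin fluorescence.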
Nrf2 inh: blocks Nrf2 signaling; AID 504444; Potency, µM (highest dose often 46 µM), inactives show at the highest dose activity change, negative = inhibition, hits mostly inhibitors; A549 ARE-Fluc reporter, luciferase luminescence, 18-24 h; actives 2.1% (n = 360,000); also: potency is read from the fitted curve at half-maximal effect; % is scaled to controls: 0 for no effect and ±100 for the full control effect; nearly all actives have a fitted effect of over 60% in size
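In this cell-based qHTS, ARE-driven firefly luciferase in A549 cells reports Nrf2 activity; the luminescent signal after BugLite lysis is the measured value, with a prior CellTiter-Fluor read for cell health.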
Nrf2 activator: activators of Nrf2 (ARE) signaling | actives 0.31% (n = 410,000) | Potency, µM (series often up to 46.1 µM), without a hit: at the highest dose activation, hits mostly activators | AID 624171 | AREc32 ARE-luciferase reporter (MCF7-derived line), luminescence, 24 h; also: potency is read from the fitted curve at half-maximal effect; % of control where 0% means no effect; nearly all actives have a fitted effect of over 65% in size
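Quantitative high-throughput format: AREc32 reporter cells, 1000 per well, received compound by pin transfer and were incubated 24 hr at 37 deg C, 5% CO2, before Steady-Glo luminescence detection.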
FLuc enzyme inh: blocks purified firefly luciferase in Nrf2 counterscreen | shares compounds with Nrf2 inh | purified firefly luciferase, luminescence inhibition | Potency, µM (top dose mostly 57.5 µM), for the others: at the top dose activity change, negative = inhibition, usual class: inhibitors | actives 4% (n = 1,400) | AID 720522; also: potency is read from the fitted curve at half-maximal effect; % is scaled to controls: 0 for no effect and ±100 for the full control effect; nearly all actives have a fitted effect of over 65% in size
A549 tox-2: toxic to A549 ARE-Fluc cells in Nrf2 counterscreen | shares compounds with Nrf2 inh | A549 ARE-Fluc cells, cytotoxicity counterscreen | Potency, µM (top dose mostly 46.1 µM), for the others: at the highest dose activity change, negative = cytotoxicity, most hits filed as inhibitors | actives 2% (n = 1,400) | AID 720523;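 also: potency is read from the fitted curve at half-maximal effect; cells exposed to compounds for 18 to 24 hours; % is scaled to controls: 0 for no effect and ±100 for the full control effect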
ARE-Fluc inh: Nrf2 inhibition confirmed, A549 ARE-luciferase. shares compounds with Nrf2 inh. A549 ARE-firefly luciferase reporter, luminescence. Potency, µM (series often up to 46.1 µM), without a hit: at the highest dose activity change, negative = inhibition, most hits filed as inhibitors. actives 74% (n = 1,400); also: potency is read from the fitted curve at half-maximal effect; % is scaled to controls: 0 for no effect and ±100 for the full control effect; nearly all actives have a fitted effect of over 65% in size
IDH1 autofl: interferes with resorufin fluorescence in IDH1 counter-screen; shares compounds with IDH1 R132H inh; Resorufin detection reagent fluorescence interference, cell-free; inhibition of signal, % at 51.2 µM; 750 tested, under 10 active;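 also: 0% = wells with normal resorufin and full inhibition = wells lacking resorufin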
WT IDH1 inh: inhibits human wild-type IDH1, mutant selectivity check; Potency, µM (doses to about 115 µM), for the others: at the top dose activity change, negative = inhibition, usual class: inhibitors; shares compounds with IDH1 R132H inh; AID 623995; actives 9% (n = 750); WT IDH1 enzyme, NADPH diaphorase/resazurin fluorescence;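 also: potency is read from the fitted curve at half-maximal effect; 0% = full WT IDH1 enzyme control and full inhibition = no enzyme wells; nearly all actives have a fitted effect of over 55% in size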
mIDH1 confirm: inhibits human mutant IDH1 enzyme in cherrypick confirmation. shares compounds with IDH1 R132H inh. IDH1 R132H enzyme, NADPH diaphorase/resazurin fluorescence. Potency, µM (doses to about 76.6 µM), without a hit: top-dose activity change, negative = inhibition, hits mostly inhibitors. actives 83% (n = 750). AID 624002; also: potency is read from the fitted curve at half-maximal effect; nearly all actives have a fitted effect of over 50% in size
Numbers without * were called inactive; i = inactive; ? = inconclusive; . = no result shown; [ ] = dose if it differs, or a comment. Rows were chosen to be rich in hits. Some 2.7% of all compounds tested hit in one or more screens of this group. Unless noted, calls follow the shape of the dose curve; as a rule, active = well fitted curve in the direction sought with a large enough effect; inconclusive = small, poorly fitted or top-dose-only effect, or another doubt; inactive = no such curve, though single readings can be large; an effect the other way counts as inactive or inconclusive.

SMILES	A549 tox-1	12-LOX inh	LDHA block	IDH1 R132H inh	Nrf2 inh	Nrf2 activator	IDH1 autofl	WT IDH1 inh	mIDH1 confirm	others
N#CC1C(=O)NC(c2ccccc2)=CC1c1ccccc1 (centres undefined)	1%	-9%	?	52µM*	-14%	?	-6	160%	45µM*
Cc1cc(/C=N/n2cnnc2)c(C)n1-c1ccccc1	-1%	150%	0	6%	.	6%	.	.	.
COc1ccc(C2c3c(-c4ccccc4O)n[nH]c3C(=O)N2Cc2ccco2)cc1 (centres undefined)	-2%	5%	0	?	12%	8%	-3	4%	32µM*
COc1cccc(N2CCN(c3nc(C(=O)NCc4ccco4)cs3)CC2)c1	.	20%	.	.	.	.	.	.	.
COc1cc2c(-c3ccccc3Cl)nc3c(c(C)nn3-c3ccccc3)c2cc1OC	-2%	-11%	-2	?	-6%	-1%	-2	0%	5µM*
CNC(=S)N/N=C(/C)c1ccc(C)c([N+](=O)[O-])c1	.	?	-5	.	.	.	.	.	.
O=C(CC1CCCC1)NCCC(=O)N1CCCC1	.	10%	1	.	.	.	.	.	.
COc1ccc(CN(C)C(C)c2nnc(-c3ccc(C)cc3)o2)cc1F (centres undefined)	.	1%	-2	.	.	.	.	.	.
CC1Cc2cc(S(=O)(=O)N3CCN(c4ccc(Cl)cc4)CC3)ccc2N1C(=O)C1CC1 (centres undefined)	-15%	-6%	-1	3%	7.3µM*	-1%	.	.	.	FLuc enzyme inh=2%;A549 tox-2=-12%;ARE-Fluc inh=8.2µM*
CCOc1ccc(CCNc2ncnc3onc(C)c23)cc1OCC	1%	-24%	0	0%	7.3µM*	5%	.	.	.	FLuc enzyme inh=3%;A549 tox-2=-3%;ARE-Fluc inh=?
C/C(=N/NC(=O)c1ccc(C(C)(C)C)cc1)c1ccccn1	?	i	-4	0%	5.8µM*	13%	.	.	.	FLuc enzyme inh=11µM*;A549 tox-2=?;ARE-Fluc inh=?
Cc1ccc(NC(C)c2nc3scc(-c4ccco4)c3c(=O)[nH]2)cc1C (centres undefined)	.	?	-3	.	.	.	.	.	.
CCN(C(=O)c1cc2c(=O)[nH]c3ccc(C)cc3c2s1)c1cccc(C)c1	-9%	-53%	-5	21µM*	?	0%	-3	10%	22µM*
CCOc1cccc2cc(-c3csc(Nc4cc(OC)ccc4OC)n3)c(=O)oc12	.	?	-4	.	.	.	.	.	.
CCOC(=O)C(=NC1CCS(=O)(=O)C1)NNc1cc(Cl)ccc1Cl (centres undefined)	-1%	?	-2	2%	-8%	10%	.	.	.
CCOC(=O)NNC(=O)c1ccc(CC)cc1	.	13%	-5	.	.	.	.	.	.
